Sampled rows, rich in hits. Any-hit rate of the full collection: about 2%.
IDH1 R132H inh: human IDH1 R132H inhibition. O75874. IDH1-R132H enzyme, NADPH consumption, diaphorase/resazurin fluorescence. Potency, µM (doses to about 76.6 µM), actives largely listed as inhibitors. 0.093% of 390,000 active; note: nearly all actives have a fitted effect of over 65% in size
Target sequence (O75874 whole entry R132H, stated change not applied): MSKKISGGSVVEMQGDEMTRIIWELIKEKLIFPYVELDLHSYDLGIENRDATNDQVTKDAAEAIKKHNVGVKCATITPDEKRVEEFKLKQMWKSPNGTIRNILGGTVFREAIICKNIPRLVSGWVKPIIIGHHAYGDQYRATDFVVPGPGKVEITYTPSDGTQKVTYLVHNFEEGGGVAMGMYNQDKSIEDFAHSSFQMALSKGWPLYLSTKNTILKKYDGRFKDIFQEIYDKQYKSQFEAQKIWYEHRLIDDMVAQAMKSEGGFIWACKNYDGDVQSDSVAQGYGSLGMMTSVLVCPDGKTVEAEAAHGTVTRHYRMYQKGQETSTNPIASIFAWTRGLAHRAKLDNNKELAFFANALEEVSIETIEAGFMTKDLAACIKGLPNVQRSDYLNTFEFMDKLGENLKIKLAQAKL
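IDH1-R132H (0.5 ug/mL) preincubated 30 min with compound, then NADPH (0.016 mM) and alpha-KG (2 mM) added; 80 min at RT, pH 7.5. Remaining NADPH coupled via diaphorase/resazurin to fluorescence (540/590 nm); concentration-response curves normalized to no-enzyme control.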
FUS suppressor: FUS proteinopathy suppression in yeast; S. cerevisiae FUS-expressing, growth rescue, OD600, 24 h; Potency, µM (doses to about 76.6 µM), actives largely listed as activators; 0.24% of 390,000 active; note: nearly all actives have a fitted effect of over 55% in size
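Quantitative HTS measuring growth restoration of FUS-toxic yeast. Galactose-induced cells (OD 0.005) were exposed 24hr at 30C to compounds at several concentrations, then absorbance at 600 nm was recorded.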
TDP-43 yeast inh: TDP-43 toxicity inhibition in yeast; TDP-43 expressing yeast growth rescue, BacTiter-Glo, 24 h; Potency, µM (titrated, usually from 46.1 µM), most hits filed as activators; 1.8% of 410,000 active; AID 652104; note: nearly all actives have a fitted effect of over 50% in size
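Yeast expressing TDP-43 (pregrown in raffinose, seeded at OD600=0.02 in galactose medium) exposed to compounds 24 hr at 30 deg C. Growth read by BacTiter-Glo luminescence; rescue of toxicity appears as increased signal.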
Abeta rescue: compounds reversing amyloid beta toxicity in yeast; 0.063% of 410,000 active; Potency, µM (titrated, usually from 46.1 µM), most hits filed as activators; yeast expressing A-beta42, growth rescue, OD600, 48 h; response scale: 0% DMSO, 100% iron-clioquinol control; AID 1347071; note: nearly all actives have a fitted effect of over 55% in size
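Yeast growth medium received pinned compounds, then yeast cells expressing toxic A-beta were added; plates incubated at 30 C for 48 hr. Growth read as absorbance at 600 nm, normalized to DMSO and equimolar FeCl3 plus clioquinol controls.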
LDHA inh: blocks human lactate dehydrogenase A; P00338; purified LDHA, NADH/diaphorase-resazurin fluorescence; active compounds read low; activity change, % (values are at about 110 or 230 µM); 0.15% of 480,000 active; in the data active = activity change below about -30%; inconclusive = mostly about -25% to -30%
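Human LDH5 at 2 nM final in Tris HCl pH 7.4 with 0.06 mM NADH and 0.2 mM pyruvate, reacted 5 minutes at room temperature. Remaining NADH coupled via diaphorase/resazurin; resorufin fluorescence read at 0 and 20 minutes, normalized to enzyme-free and DMSO wells.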
aSyn yeast inh: alpha-synuclein toxicity inhibition in yeast | Yeast expressing alpha-synuclein, growth rescue, BacTiter-Glo, 24 h | Potency, µM (series often up to 46.1 µM), most hits filed as activators | 0.14% of 370,000 active | AID 652106; note: nearly all actives have a fitted effect of over 65% in size
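Screening used galactose-induced yeast with toxic alpha-synuclein levels, exposed to compound for 24 hr at 30 deg C. Cell growth, read with BacTiter-Glo luminescence, gave the measured signal.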
A number is an active result; i = inactive; ? = inconclusive; nt = no result given; ! = a repeat was not active; [ ] = another dose, or the depositor's remark. Unless noted, calls come from the whole dose curve; as a rule, active = well fitted curve in the direction sought with a large enough effect; inconclusive = small, poorly fitted or top-dose-only effect, or another doubt; inactive = no such curve, though single readings can be large; an effect the other way counts as inactive or inconclusive.

SMILES	IDH1 R132H inh	FUS suppressor	TDP-43 yeast inh	Abeta rescue	LDHA inh	aSyn yeast inh
COC(=O)C1=C(C(=O)OC)C(c2cc(Br)ccc2O)c2sc(=O)[nH]c2S1 (stereo not given)	i	i	i	i	i	i
O=Cc1ccc2ccc3cccnc3c2n1	i	i	?	i	i	?
Cc1ccc(C(=O)NNC(=O)c2ccc(S(=O)(=O)N3CCCCC3)cc2)cc1	i	i	i	i	-31.9	i
Cc1cc(-c2cc(C(=O)O)c3ccccc3n2)cc(C)c1C	nt	nt	nt	nt	i	nt
COc1cccc(CNC(=O)COC(=O)c2cc([N+](=O)[O-])ccc2N2CCCC2)c1	i	nt	35µM	i	i	i
Brc1ccc(CSc2nnc(-c3cnccn3)n2Cc2ccco2)cc1	i	nt	35µM	i	i	i
Cc1ccc(S(=O)(=O)N2[C@@H](c3ccccc3)C(C(=O)O)=CC[C@H]2c2cccc(Cl)c2)cc1	i	i	35.5µM	i	i	i
CC1(C(=O)Nc2ccc3c(c2)OCCO3)CCN1C(=O)C1(c2ccccc2)CC1 (stereo not given)	nt	i	13µM	i	i	i
CN(C(=O)c1ccccc1OCc1ccc(Cl)cc1)c1ccccc1	i	i	i	i	i	i
Cc1ccccc1C1CC(=O)N2CN(Cc3ccccc3)CSC2=C1C#N (stereo not given)	nt	nt	nt	nt	i	nt
CC(=O)N(c1ccc(N(C(C)=O)S(=O)(=O)c2ccccc2)cc1)S(=O)(=O)c1ccccc1	i	i	i	i	-66	i
COc1ccc2cc(-c3csc(-c4cccnc4)n3)ccc2c1	i	i	i	i	i	i
O=C(NCc1ccco1)c1noc2c1CCCC2	i	i	i	i	i	i
O=C(CSCc1ccccc1Cl)N1CCN(c2ccc(Cl)cc2)CC1	i	?	16µM	i	i	nt
Cc1ccccc1N(C)S(=O)(=O)c1nnc(NC(=O)c2ccccc2F)s1	i	i	13µM	i	i	i
O=C1CN(C(=O)COC(=O)COc2ccc(Cl)cc2Br)c2ccccc2N1	nt	nt	nt	nt	i	nt
Cc1ccc(Cl)cc1Nc1cc(Cl)c2nonc2c1[N+](=O)[O-]	nt	nt	nt	nt	i	nt
COCCCN(C(C)=O)c1nc(-c2ccc(OC)cc2)cs1	i	i	11µM	i	i	i
Cc1cc(NC(=O)COC(=O)c2ccc(Cl)cc2)no1	i	i	i	i	i	i
CCN(CC)c1ccc2c(C)cc(=O)oc2c1	i	i	i	i	i	i
Cc1ccc(NC(=O)CN2C(=O)N/C(=C\c3cccn3-c3ccc(C(=O)NC#N)cc3)C2=O)cc1	nt	nt	nt	nt	-37	nt
Cc1ccc2c(c1)C(c1ccccc1)N(C(=O)c1ccc(S(=O)(=O)N3CCCC3)cc1)CC(=O)N2 (stereo not given)	i	25.1µM	i	i	i	nt
CCCn1c(N2CCN(C(=O)c3ccc(OC)cc3)CC2)nc2sc3c(c2c1=O)CCCC3	nt	nt	nt	nt	i	nt
Cc1ccccc1-c1nc(C(=O)NCC2CCCO2)cc2c1[nH]c1ccccc12 (stereo not given)	i	i	10µM	i	i	i
C=CCC[C@@H](Cc1ccc(F)cc1)C(=O)OC[C@@H]1CCCN1C(=O)[C@@H](CC=C)CC(=O)N[C@@H](CO)Cc1ccccc1	i	22.4µM	12.6µM	i	i	i
SMILES	IDH1 R132H inh	FUS suppressor	TDP-43 yeast inh	Abeta rescue	LDHA inh	aSyn yeast inh
COc1ccc(-n2c(SCC(=O)Nc3ccc(S(=O)(=O)Nc4nccs4)cc3)nnc2-c2ccccc2)cc1	nt	10µM	nt	nt	nt	nt
O=c1c(-c2cc3ccccc3[nH]2)nc2ccccc2n1C(CCc1ccccc1)c1nc2ccccc2[nH]1 (stereo not given)	nt	?	?	?	i	i
CC(=O)N1N=C(c2ccccc2)CC1c1ccc(F)cc1 (stereo not given)	i	i	i	i	i	i
COc1ccc(NC(=O)/C(Cl)=C(/Cl)S(=O)(=O)Cc2ccccc2)cn1	i	i	3.2µM	i	i	i
CC(C)Oc1cccc(-c2cc(C(=O)N3CCN(c4ncccn4)CC3)c3ccccc3n2)c1	nt	nt	nt	nt	i	nt
CC[N+]1(C)CC2CCC(C)(C1)C2(C)C (stereo not given)	i	i	i	i	-31!	i
Cc1noc(C)c1-c1ccc(C(=O)NCCc2ccccc2)c2occc12	nt	?	32µM	i	i	i
CCN(CC)C(=O)C[n+]1ccc(C(N)=O)cc1	i	i	i	i	i	i
COC(=O)/C(=C\c1ccc(OC(=O)c2ccccc2)cc1)C(C)=O	nt	nt	nt	nt	i	nt
COc1ccc(-c2csc(Nc3ccccc3)n2)cc1	i	i	10µM	?	i	i
Cc1noc(-c2ccc(N3CCCCC3)c([N+](=O)[O-])c2)n1	i	i	18µM	i	i	nt
FC(F)Oc1ccccc1C=C(c1nc2ccccc2s1)c1nc2ccccc2s1	nt	nt	nt	nt	i	nt
O=S(=O)(Nc1ccc2c(c1)OCCO2)c1cccc(F)c1	i	i	i	i	i	i
CN(C)/C=N/c1nc2nccc(-c3ccccn3)n2n1	i	i	i[9.22 µM]	i	i	i
CCCCNC(=O)c1onc(CSc2ccccn2)c1C(=O)NCCCC	i	i	14µM	i	i	i
O=[N+]([O-])c1ccc(CSc2nnc(Cc3ccccc3)o2)cc1	i	i	?	i	i	i
COc1ccc(-n2cnc3cc(C(=O)NC4CCCCCC4)ccc32)cc1	i	i	35.5µM	i	i	nt
O=C(CC(Sc1n[nH]c(-c2ccc(F)cc2)n1)c1ccc(F)cc1)NCc1cccnc1 (stereo not given)	nt	nt	nt	nt	i	nt
COc1cc(C=O)ccc1OCc1cccc(Br)c1	i	nt	20µM	i	i	i
Cc1cccc(C)c1OCC(=O)N[C@@H](Cc1ccccc1)[C@@H](O)C[C@H](Cc1ccccc1)NC(=O)[C@H](C(C)C)N1CCCNC1=O	nt	32µM	nt	nt	i	i
CNc1nc(N)c([N+](=O)[O-])c(Nc2ccccc2OC)n1	i	i	2.5µM	i	i	i
CSc1ccccc1NC(=O)CNCCCN1CCOCC1	i	i	i	i	-36	i
CC(C)COc1ccc(C(=O)Nc2cccc3ncccc23)cc1	nt	nt	nt	nt	i	nt
Cc1ccc(/C=N/Nc2nc3ccccc3s2)o1	i	i	11µM	?	i	i
CCc1ccccc1OCC(=O)Nc1nc(-c2cccnc2)cs1	i	i	6.3µM	?	i	?
C=CCn1c(SCC(=O)N2CCCC2=O)nc2sc(CC)cc2c1=O	i	nt	i	i	i	i
